PubChem BioAssay (NCATS)
Where “and” joins values, the source holds several entries; their conditions need not be identical. Equal entries are not always repeated. Records with an inconclusive call do not appear. More than one record can exist for a structure, and the calls need not agree. Calls of active or inactive are those of the source. Calls follow the shape of the dose curve; as a rule, active = well fitted curve in the direction sought with a large enough effect; inconclusive = small, poorly fitted or top-dose-only effect, or another doubt; inactive = no such curve, though single readings can be large; an effect the other way counts as inactive or inconclusive.

What was measured:
[1] = molecular target: Glutathione peroxidase 1 (Homo sapiens) (UniProt P07203); assay: Primary qHTS Assay for Inhibitors of Recombinant Selenoprotein Glutathione Peroxidase 1 (GPX1) (AID 1845191); also: nearly all actives have a fitted effect of over 65% in size; also: potency is read from the fitted curve at half-maximal effect; as to activity, negative = inhibition: % is scaled to controls: 0 for no effect and ±100 for the full control effect
How it was run: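 GR-coupled assay: compounds preincubated 30 min at room temperature with GPX1, then reaction started with CHP; final 10 nM GPX1, 1 mM GSH, 0.5 mM CHP, 0.5 mM NADPH, 100 nM GR, 0.01% BSA, pH 7.5 Tris buffer. NADPH fluorescence (340/450 nm) read at 0 and 15 min.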

[2] = molecular target: Phospholipid hydroperoxide glutathione peroxidase GPX4 (Homo sapiens) (UniProt P36969); assay: Primary qHTS Assay for Inhibitors of Recombinant Selenoprotein Glutathione Peroxidase 4 (GPX4) (AID 1845192); also: nearly all actives have a fitted effect of over 65% in size; also: potency is read from the fitted curve at half-maximal effect; as to activity change, negative = inhibition: series mostly up to about 50 µM; % is scaled to controls: 0 for no effect and ±100 for the full control effect
How it was run: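 GR-coupled assay: recombinant GPX4 preincubated 30 min with compound at room temperature; final 200 nM GPX4, 1 mM GSH, 0.5 mM cumene hydroperoxide, 0.5 mM NADPH, 100 nM GR, 0.01% BSA, pH 7.5 Tris. NADPH fluorescence (340/450 nm) read at 0 and 15 min.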

[3] = Primary fluorescence-based thiol-reactive (MSTI) qHTS assay for identification of artifact compounds. (AID 1845221); also: nearly all actives have a fitted effect of over 65% in size; also: potency is read from the fitted curve at half-maximal effect;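 as to activity change, negative = thiol reactive: series mostly up to about 54 µM; thiol-reactive compounds lower the probe fluorescence signal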
How it was run: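 Curve-fitted percent inhibition (4-parameter Hill) derived from fluorescence, Ex 525/Em 598 nm, scaled with Acetyl-MSTI and MSTI; 1 h incubation at room temperature.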

[4] = test system: Nanoluciferase (engineered Oplophorus gracilirostris luciferase); assay: Primary Nanoluciferase (NLuc) qHTS assay for identification of artifact compounds. (AID 1845222);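 also: series mostly up to about 54 µM; 0% = DMSO and -100% = no enzyme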
How it was run: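 Diluted conditioned medium from NLuc-expressing S16 cells treated with compounds for 15 min at room temperature, then Nano-Glo substrate added; luminescence read after 5 min. Percent inhibition versus no-enzyme and DMSO controls fitted to 4-parameter Hill equation.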

[5] = Primary redox qHTS assay for identification of artifact compounds. (AID 1845223); also: potency is read from the fitted curve at half-maximal effect;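 as to redox activity (% of DA3003): 0% = DMSO and 100% = reference compound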
How it was run: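 Amplex Red (25 uM) and HRP (250 mU/mL) in HBSS, with compounds for 15 min, then 250 uM DTT for 30 min, room temperature, dark. Fluorescence 525/598 nm read; normalized to DMSO and 10 uM DA3003; Hill fit.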

[6] = molecular target: Luciferin 4-monooxygenase (Photinus pyralis) (UniProt P08659); assay: Primary firefly luciferase (FLuc) qHTS assay for identification of artifact compounds. (AID 1845220); also: nearly all actives have a fitted effect of over 60% in size;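 as to activity change, negative = inhibition: series mostly up to about 54 µM; plate controls were DMSO vehicle for no effect and no enzyme for full effect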
How it was run: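 D-luciferin and ATP (10 uM each, final) in Tris acetate buffer pH 7.6 were incubated with compounds for 15 min at room temperature. The reaction was started with 10 nM Photinus pyralis luciferase and luminescence read after 5 min. Percent inhibition was fitted to a 4-parameter Hill equation.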

Sequence of Glutathione peroxidase 1 (Homo sapiens) (P07203 whole entry, looked up): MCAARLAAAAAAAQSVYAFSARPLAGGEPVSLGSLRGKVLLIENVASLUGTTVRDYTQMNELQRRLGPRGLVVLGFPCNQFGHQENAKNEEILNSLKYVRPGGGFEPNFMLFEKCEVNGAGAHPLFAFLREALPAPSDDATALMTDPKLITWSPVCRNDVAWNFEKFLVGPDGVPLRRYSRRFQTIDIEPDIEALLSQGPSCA
Sequence of Phospholipid hydroperoxide glutathione peroxidase GPX4 (Homo sapiens) (P36969 whole entry, looked up): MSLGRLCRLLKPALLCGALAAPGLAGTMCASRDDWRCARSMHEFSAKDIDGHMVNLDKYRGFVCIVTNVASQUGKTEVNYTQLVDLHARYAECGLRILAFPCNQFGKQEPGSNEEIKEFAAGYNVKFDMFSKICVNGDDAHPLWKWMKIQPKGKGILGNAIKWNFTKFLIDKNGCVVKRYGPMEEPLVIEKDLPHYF

CC1(C)Oc2ncnc(N)c2N=C1c1ccc(C23CCC(CC(=O)O)(CC2)CC3)cc1
inactive: Potency [1] | Potency [2] | Potency [3] | Potency [4] | Potency [5]

CC(=O)O[C@H]1C[C@H](OC(C)=O)[C@]2(C)[C@H](CC[C@@]34O[C@@H]3C3=C(C)C(=O)O[C@@H]3C[C@H]42)C1(C)C
inactive: Potency [1] | Potency [2] | Potency [3] | Potency [4]

COC(=O)c1ccc(N2CCN(C)CC2)c(NC(=O)c2cccc(OC)c2)c1
inactive: Potency [1] | Potency [2] | Potency [3] | Potency [4] | Potency [5]

C/C(=N\N=C(N)N)c1cc(NC(=O)CCCCCCCCC(=O)Nc2cc(/C(C)=N/N=C(N)N)cc(/C(C)=N/N=C(N)N)c2)cc(/C(C)=N/N=C(N)N)c1
inactive: Potency [1] | Potency [2] | Potency [3] | Potency [4]

COc1c2c(nc3occc13)C(CC=C(C)C)(OC)C(O)CC2 (stereo not drawn)
inactive: Potency [1] | Potency [2] | Potency [3] | Potency [4] | Potency [5]

CCc1ccc(-c2nc(CSCC(=O)NCCc3ccccc3)c(C)o2)cc1
inactive: Potency [1] | Potency [2] | Potency [3] | Potency [4] | Potency [5]

C[C@H](Oc1cc(-c2cnn(C3CCNCC3)c2)cnc1N)c1c(Cl)ccc(F)c1Cl
inactive: Potency [1] | Potency [2] | Potency [3] | Potency [4] | Potency [5]

COc1cc2c(cc1O)C1(Cc3ccc4c(c3C1O)OCO4)[N+](C)([O-])CC2 (stereo not drawn)
active: Potency [3] 5.21 µM
inactive: Potency [1] | Potency [2] | Potency [4]

O=C(O)c1cccc(-c2ccc(-c3cn(C(=O)N4CCCCC4Cc4ccccc4)nn3)cc2)c1 (stereo not drawn)
inactive: Potency [1] | Potency [2] | Potency [3] | Potency [4] | Potency [5]

CCCCC1CCN(CCCN2C(=O)CCc3ccccc32)CC1
inactive: Potency [1] | Potency [2] | Potency [3] | Potency [4] | Potency [5]

Nc1nc2c(cnn2CCCc2ccc(O)cc2)c2nc(-c3ccco3)nn12
inactive: Potency [1] | Potency [2] | Potency [3] | Potency [4] | Potency [5]

CC(C)=CCC/C(C)=C/COCC1OC(n2ccc(=O)[nH]c2=O)C(O)C1O (stereo not drawn)
inactive: Potency [1] | Potency [2] | Potency [3] | Potency [4]

CCCN1CCC=C(c2cc(-c3ccc(C)cc3)no2)C1
inactive: Potency [1] | Potency [2] | Potency [3] | Potency [4] | Potency [5]

O=C(Nc1cccc(C(F)(F)F)c1)Nc1ccc(Br)cc1-c1nn[nH]n1
inactive: Potency [1] | Potency [2] | Potency [3] | Potency [4] | Potency [5]

CN(C)Cc1ccc(-c2cnn3c(-c4cccc(NC(=O)c5cccc(C(F)(F)F)c5)c4)ccnc23)cc1
inactive: Potency [1] | Potency [2] | Potency [3] | Potency [4] | Potency [5]

C=C1C(=O)O[C@@H]2C[C@@]3(C)C[C@@H](O)C[C@H](C)C3=C[C@H]12
inactive: Potency [1] | Potency [2] | Potency [3] | Potency [4] | Potency [5]

CC#C[C@@H](CC(=O)O)c1ccc(OCc2cccc(-c3ccc(C(F)(F)F)cc3)c2)cc1
active: Potency [2] 5.7 µM
inactive: Potency [1] | Potency [3] | Potency [4] | Potency [5]

CC[C@@H](C)Nc1cc(C(=O)NC2CC3CC[C@@H](C2)N3c2ccc(C(=O)C3CC3)cn2)c(C)cc1C(N)=O (stereo partly drawn)
active: Potency [1] 16.3 µM | Potency [2] 2.55 µM
inactive: Potency [3] | Potency [4]

CC(C)(C)c1ccc2c(c1)CC[C@H]2NC(=O)Nc1cccc2[nH]ncc12
inactive: Potency [1] | Potency [2] | Potency [3] | Potency [4] | Potency [5]

CCOC(=O)c1csc(Nc2ccc(Cl)cc2)n1
inactive: Potency [1] | Potency [2] | Potency [3] | Potency [4] | Potency [5]

C=C1C(=O)O[C@@H]2/C=C(\CO)CC/C=C(/C=O)C[C@H](O)[C@@H]12
active: Potency [3] 11.9 µM
inactive: Potency [1] | Potency [2] | Potency [4] | Potency [5]

COc1ccc(N(C(=O)Nc2c(C)cccc2C)c2cc(Nc3ccc(N4CCN(C)CC4)cc3)ncn2)c(OC)c1
inactive: Potency [1] | Potency [2] | Potency [4] | Potency [5]

O=c1ccc2ccc(OCCCCN3CCN(c4cccc5sccc45)CC3)cc2[nH]1
inactive: Potency [1] | Potency [2] | Potency [4] | Potency [5]

CC(=O)N1CCN(CCOc2ccc(C3CCN(C4=Nn5c(nnc5C(F)(F)F)CC4)CC3)cc2)CC1
inactive: Potency [1] | Potency [2] | Potency [3] | Potency [4] | Potency [5]

CC1(CO)CC(O)[C@]2(C(=O)O)CCC34CC3(C=CC3[C@]5(C)C(CC[C@]34C)C(C)(CO)[C@@H](O)[C@H](O)[C@@H]5O)C2C1 (stereo partly drawn)
inactive: Potency [1] | Potency [2] | Potency [4] | Potency [5]

Fc1ccc2c(CCNCc3cccc(OCC(F)(F)C(F)F)c3)c[nH]c2c1
inactive: Potency [1] | Potency [6] | Potency [3] | Potency [4]

C=C1C(=O)OC2CC(C)=C(C(C)CCCOC(C)=O)C(OC(=O)CC(C)CC)C12 (stereo not drawn)
inactive: Potency [1] | Potency [2] | Potency [3] | Potency [4] | Potency [5]

CC1(C)CCC(C)(C)c2cc(C#Cc3ccc(C(=O)O)cc3)ccc21
inactive: Potency [1] | Potency [2] | Potency [3] | Potency [4] | Potency [5]

O=C(/C=C/c1ccccc1O)O[C@@H]1O[C@H](CO)[C@@H](O)[C@H](O)[C@H]1O
inactive: Potency [1] | Potency [2] | Potency [3] | Potency [4] | Potency [5]

C=C(C)[C@@H]1CC[C@]2(C(=O)O)CC[C@]3(C(=O)O)[C@H](CCC4[C@@]5(C)CCC(=O)C(C)(C)C5CC[C@]43C)C12 (stereo partly drawn)
inactive: Potency [1] | Potency [2] | Potency [3] | Potency [4] | Potency [5]

C=C1/C(=C/C=C2\CCC[C@]3(C)[C@@H]([C@@H](C)OCCC(O)(CC)CC)CC[C@@H]23)C[C@@H](O)C[C@@H]1O
inactive: Potency [1] | Potency [6] | Potency [3]

CC(C)(C)c1ccc(C(=O)Nc2cn3cc(-n4ccnc4)ccc3n2)cc1
inactive: Potency [1] | Potency [2] | Potency [3] | Potency [4] | Potency [5]

CC(C)CCNC(=O)c1ccc2c(c1)nc(Nc1n[nH]c3ccc(-c4ccccc4OC(F)(F)F)cc13)n2C1CCC(O)CC1 (stereo not drawn)
inactive: Potency [1] | Potency [2] | Potency [4] | Potency [5]
active: Potency [3] 5.32 µM

CNc1nc(Nc2ccc(C(=O)N3CCOCC3)cc2OC)nc2[nH]cc(Cl)c12
inactive: Potency [1] | Potency [2] | Potency [4] | Potency [5]
active: Potency [3] 1.68 µM

CC[C@@H](C)Nc1cc(C(=O)NC2CC3CCC(C2)N3c2ccc(C(=O)C3CC3)cn2)c(C)cc1C(N)=O (stereo partly drawn)
active: Potency [1] 16.3 µM | Potency [2] 5.7 µM
inactive: Potency [4]

Cn1cc(-c2ccc3c(c2)CCN3C(=O)Cc2cccc(C(F)(F)F)c2)c2c(N)ncnc21
inactive and 18.3 µM (active): Potency [1]
inactive: Potency [2] | Potency [4] | Potency [5]
active: Potency [3] 29.9 µM

CC1CC(=O)C2=C(C1)C1OC1C1(O)C2C(=O)c2cccc(O)c2C1O (stereo not drawn)
inactive: Potency [1] | Potency [2] | Potency [4] | Potency [5]
active: Potency [3] 6.56 µM

O=C(Nc1ccc(-c2ccc(Cl)c(Cl)c2)cc1)C1=C(O)c2ccccc2S(=O)(=O)N1
inactive: Potency [1] | Potency [2] | Potency [3] | Potency [4] | Potency [5]

CN(C)c1ccc(NC(=O)NS(=O)(=O)c2ccc(Cl)cc2)cc1
active: Potency [3] 1.89 µM | Potency [5] 3.36 µM
inactive: Potency [1] | Potency [2] | Potency [4]

C=CC(=O)Nc1cccc(Nc2nc(Nc3ccc(OCCOC)cc3)ncc2F)c1
active: Potency [3] 4.74 µM
inactive: Potency [1] | Potency [6] | Potency [4]

CC(=O)NC(C)c1cnc(-c2cnc(Oc3ccc(OC(C)C)cc3)s2)s1 (stereo not drawn)
inactive: Potency [1] | Potency [2] | Potency [3] | Potency [4] | Potency [5]

COc1cccc(OCCCN)c1-c1cc(Nc2cnc(C#N)cn2)n[nH]1
inactive: Potency [1] | Potency [2] | Potency [3] | Potency [4] | Potency [5]

C=CC(=O)N1CCC[C@@H](n2nc(-c3cccc(C(=O)Nc4ccc(C(C)C)c(C)c4)c3)c3c(N)ncnc32)C1
inactive: Potency [1] | Potency [2] | Potency [4] | Potency [5]

O=C(Nc1nc2ccc([N+](=O)[O-])cc2s1)C1CCCCC1
inactive: Potency [1] | Potency [2] | Potency [4]

Cc1cc(C(C)Nc2ccccc2C(=O)O)c2nc(N3CCOCC3)cc(=O)n2c1 (stereo not drawn)
inactive: Potency [1] | Potency [2] | Potency [4]

C[C@@H]1O[C@@H](O[C@H]2[C@H](OC(=O)[C@]34CCC(C)(C)C[C@H]3C3=CCC5[C@@]6(C)C[C@H](O)[C@H](O[C@@H]7O[C@H](CO)[C@@H](O)[C@H](O)[C@H]7O)[C@](CO)(C(=O)O)C6CC[C@@]5(C)[C@]3(C)C[C@H]4O)OC[C@H](O)[C@@H]2O)[C@H](O)[C@H](O)[C@H]1O[C@@H]1OC[C@@H](O)[C@H](O[C@@H]2OC[C@](O)(CO)[C@H]2O)[C@H]1O (stereo partly drawn)
inactive: outcome [1] inactive [at 9.52 µM] | activity change, negative = inhibition [2] -2.46% [at 9.73 µM] | activity change, negative = thiol reactive [3] 423% [at 11.5 µM] | activity, negative = inhibition [4] 2.55% [at 11.6 µM] | redox activity (% of DA3003) [5] 8.49% [at 11.5 µM]

CC(C)=CCc1cc2c(cc1O)OC[C@H]1c3ccc(O)cc3O[C@@H]21
inactive: Potency [1] | Potency [2] | Potency [4] | Potency [5]

COc1ccccc1C(=O)Nc1cccc(NC(=O)c2cccc(C)c2)c1
inactive: Potency [1] | Potency [2] | Potency [3] | Potency [4] | Potency [5]

CC1=C(C(=O)OC2CCCCC2)C(c2ccc([N+](=O)[O-])cc2)C2=C(CC(C)(C)CC2=O)N1 (stereo not drawn)
inactive: Potency [1] | Potency [2] | Potency [3]
active: Potency [5] 2.12 µM

CC(=O)OC1CCC2(C)C(CCC3(C)C2CC=C2C4C(C)C(C)CCC4(C)CCC23C)C1(C)C(=O)O (stereo not drawn)
inactive: Potency [1] | Potency [2] | Potency [3] | Potency [4] | Potency [5]

C=C1C(=O)O[C@@H]2[C@H]1CCC(C)=C(CCC(=O)O)[C@@]2(C)O
inactive: Potency [1] | Potency [2] | Potency [3] | Potency [4] | Potency [5]

NS(=O)(=O)c1ccc(NC(=O)Nc2ccc(F)cc2)cc1
inactive: Potency [1] | Potency [2] | Potency [3] | Potency [5]
